Screening results (PubChem)
The sample as a whole holds a higher share of hits than the screen did.
KDM5B inhibitor – KDM5B demethylase inhibition. KDM5B demethylase, FDH-coupled NADH fluorescence (FDH is formaldehyde dehydrogenase). Potency, µM (titrated, usually from 57.7 µM), most hits filed as inhibitors. AID 1347165. Q9UGL1. 2.6% of 220,000 active; active = well fitted inhibition curve with a large enough effect; also: nearly all actives have a fitted effect of over 70% in size
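Compound dilutions met 200 nM (final) KDM5BΔAP for 10 min at room temperature before substrate addition. The substrate mix held 12.5 µM H3K4me3 with cofactors 25 µM α-ketoglutarate and 50 µM Fe²⁺. NADH signal gain over 30 min defined activity.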
A number is an active result; n = inactive.

SMILES	KDM5B inhibitor
CN(C)c1cccc(-c2ncc3c(n2)OCCN(c2ccccc2)C3=O)c1	n
Clc1ccc(-c2onc3ccc(-c4ccccc4)cc23)cc1	n
CC1CCCN(C(C)C(=O)Nc2ccc(C#N)cc2)C1 (centres undefined)	n
Cc1cc(C[C@@H]2COC[C@@H]2NC(=O)c2cc(C)oc2-c2ccccc2)on1	28µM
O=C1Nc2cc(Cl)ccc2C(=O)N2CC[C@H](NS(=O)(=O)c3cccs3)[C@@H]12	n
CC(C)CN1CCC(O)(c2csc(CN3CCOCC3)n2)CC1	n
COc1cccc(N2CCN(C(=O)CCC[C@H]3NC[C@@H]4C[C@H]3CN(Cc3ccccc3)C4)CC2)c1	25µM
O=C(NC1CCOCC1)c1cc(-c2ccccc2F)cc2c1OCCN2Cc1cccnc1	22.4µM
O=[N+]([O-])c1ccc(Oc2cccc(C(F)(F)F)c2)c2ccncc12	n
NC(=O)C1CCCCC1=O (centres undefined)	n
CC(=O)N1CCC([C@@H]2CN(Cc3cc(F)c(F)c(F)c3)C[C@H]2CO)CC1	n
CCCc1noc(-c2cccn3c(CNC(=O)c4cc(C)ccc4C)nnc23)n1	28µM
COCCNC(=O)c1c(C)oc2c1CN(Cc1cccc(F)c1)CC2	n
O=S(=O)(CCc1ccccc1Cl)c1ccccc1	n
Cc1ccccc1C(=O)N1CCC(n2cc(-c3nc(-c4ccccc4)no3)nn2)C1 (centres undefined)	n
CCOc1ccc(C(=O)N2CCN(C(=O)c3nnn4c3COC(c3ccc(Cl)cc3)C4)CC2)cc1 (centres undefined)	n
CCOC(=O)c1cc(S(=O)(=O)Nc2ccc3c(c2)OCCO3)[nH]n1	n
CC1(CI)CSc2sc3ccccc3[n+]21 (centres undefined)	n
O=C(NCc1cccs1)c1ccc2c(c1)OCCN(CCC(F)(F)F)C2	n
O=C(c1cc(F)ccc1F)N1CCC2(CC1)N=C(c1ccc(Cl)cc1)NO2	22µM
COc1ccc(S(=O)(=O)NCC2CCC(C(=O)N[C@@H](C)C(=O)NCc3ccco3)CC2)cc1 (some centres undefined)	n
COc1ccc(OCCNC(=O)Cc2n[nH]c(=O)c3ccccc23)cc1	n
CCN(CC)CCCNc1oc(-c2ccco2)nc1S(=O)(=O)c1ccc2c(c1)OCCO2	n
Cc1cc(=O)n(CC(=O)Nc2ccccc2)c(-c2ccccc2)n1	n
Cc1nn(-c2nc3c(c(=O)n(CC(=O)C(C)(C)C)c(=O)n3C)n2CC(C)C)c(C)c1C	n
SMILES	KDM5B inhibitor
Cc1c(C(=O)N(C)c2ccccc2)nnn1-c1ccccc1F	n
COCc1ncc(C)n1CCNC(=O)c1cc(-c2ccccc2C)n[nH]1	n
COc1ccc(-c2nnc3ccc(N4CCN(c5ccccn5)CC4)nn23)nc1	n
Cc1cc(C(C)(C)c2ccc(OC(=O)c3ccccc3F)c(C)c2)ccc1OC(=O)c1ccccc1F	n
CCc1sc(C(=O)NCc2cccnc2)cc1C	n
COc1cc(-c2cn(C)c(=O)n3cc(COc4ccnn4C)nc23)ccn1	35.5µM
Cc1cc(C(=O)CSc2nnc(CN3CCCC3)n2-c2ccccc2)c(C)n1C	n
COc1ccc(-c2nnc3ccc(N4CCC(c5ccccc5)CC4)nn23)nc1	35µM
COc1ccc(CCNC(=O)c2cnc3ccc(C)cn3c2=O)cc1OC	n
COc1ncccc1-c1cc2[nH]ccc2c(C(=O)NCc2c(C)cc(C)[nH]c2=O)n1	n
O=C(O)c1ccc(/C=C/c2nc3cc(Cl)ccc3s2)cc1	n
Cc1cccc(NC(=O)CCNC(=O)C2CCCC2)c1C	n
O=C(Cc1c(Cl)cccc1Cl)OCc1cccc([N+](=O)[O-])c1	n
CN1C(=O)COc2ccc(NC(=O)C(=O)NC3CCCCC3)cc21	n
CC(=O)Nc1c(-c2cc(=O)oc3c(C)c(C)ccc23)oc2ccccc12	n
Cn1cc(-c2ccc(O)c(F)c2)c2nc(COc3ccc(Cl)cc3)cn2c1=O	20µM
CCc1nc2c(c(-c3ccc(Cl)cc3)n1)CCN(Cc1ccc(N(C)C)cc1)CC2	n
Cc1oc(-c2ccccc2)nc1C(=O)Nc1ccccc1C(N)=O	n
C=CCN(C(=O)CC1COc2ccc(C(=O)N(C)C)cc2N1C)C(C)C (centres undefined)	n
CN(C)C[C@@H]1CN(c2ncccn2)C[C@H]1NC(=O)c1ccnn1C	28µM
O=C(NC1CC(c2nnc(CO)n2C2CC2)C1)c1cccn2cnnc12 (centres undefined)	28µM
Cc1cc(C)c(NC(=O)CN2CCC(C(=O)N3CCCC3)CC2)c(C)c1	n
O=C(O)CNC(=O)CNS(=O)(=O)Cc1ccccc1	n
CC(=O)Nc1ccc(CN2CCC3(CC2)CC(=O)c2ccccc2O3)cc1	22.4µM
CC(=O)CC(C)=Nc1ccccc1	n
O=C(O)c1cc2ccc(OCCc3ccccc3)cc2[nH]1	n
Cc1ccc(-n2nc(C)c3c(C(=O)NCc4ccccc4)cc(C4CC4)nc32)cc1	n
Cc1[nH]c2nc3ccccc3n2c(=O)c1Cc1ccc(Br)cc1	n
O=C(O)c1ccc(Br)cc1C(=O)O	n
